In PubChem BioAssay (NCI):
Compounds without any hit were thinned out: in the full panel of roughly 83,000, 20% have a hit.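 Note: values are percent growth. 100 is the growth of untreated cells, values between 100 and 0 indicate rising inhibition; between -100 and 0 indicates cell death.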 Activity calls are given as the source filed them.

System: IGROV1 ovarian
Test: NCI-60 one-dose screen, 48 h (100 = growth as untreated, 0 = no growth, -100 = all killed)
Details: 10 µM unless noted
Method: Growth inhibition of the IGROV1 human tumor cell line is measured as a screen for anti-cancer activity. Cells are grown in 96 well plates and exposed to the test compound for 48 hours. Compounds are tested at a single concentration, which is 10^-5 M for most compounds. The reported endpoint is percent growth (GI% or GIPRCNT), where numbers from 0 - 100% represent growth inhibition, and numbers from -100% - 0 represent cell death. For example, a value of 40 represents 60% growth inhibition. A value of 0 means no net growth occurred over the course of the experiment. A value of -40 indicates 40% of cells at the beginning of the experiment died by the end of the experiment. A value of -100 means all cells are dead at the end of the experiment.
NCI-60 Human Tumor Cell Lines Screen was performed using the standard one-dose NCI protocol, which is described in more detail at https://dtp.cancer.gov/discovery_development/nci-60/default.htm.
Compounds with GIPRCNT values below 10 were considered active. Activity score was based on GIPRCNT using the following formula: […]
Score is 0 for GIPRCNT values of 100 or above, 50 for GIPRCNT values of 0, and 100 for GIPRCNT values of -100.

SMILES	growth
CN(C)CC(C(=O)c1ccccc1)c1ccccc1 (stereo not given)	48.6% (inactive)
CC(=O)Oc1csc(N(C(C)=O)c2cccc(C(F)(F)F)c2)n1	98.4% (inactive)
COc1ccc(NC(=O)c2cc(OC)c(OC)c(OC)c2)cc1O	54.7% (inactive)
COC1=C(OC)C(=O)C(CCCCCCCCCC[P+](c2ccccc2)(c2ccccc2)c2ccccc2)=C(C)C1=O	-31.6% (active)
CC(C)CSc1nc(NN)c(C#N)c(-c2ccc(F)cc2)n1	72.5% (inactive)
c1ccc(-c2cn(-c3ccccc3)c(-c3ccccc3)n2)cc1	4.72% (active)
O=[N+]([O-])c1cccc(-c2nc3sccn3c2-c2ccnc(NCCCNS(=O)(=O)c3ccc(Cl)cc3)n2)c1	43.3% (inactive)
COc1ccc(-c2ccc(-c3ccc(-c4ccc(C(=N)N)cc4)s3)s2)cc1OC	15.7% (inactive)
Fc1ccccc1-c1nc(-c2nc3cc(Cl)c(Cl)cc3[nH]2)c2ccccn12	21.9% (inactive)
O=C(O)COc1ccc(-c2cssc2=S)cc1	112% (inactive)
N/C(=N\S(=O)(=O)c1ccccc1)Nc1nc2ccccc2s1	90.8% (inactive)
CCCCCCCC/C=C/CCCCCCCC1=NC(C)(C)CN1C(C)(C)CO	1.53% (active)
NNc1cccc(/C=C/c2ccccc2)cc1=O	33.6% (inactive)
COc1cc(-c2nc(-c3nc4ccc(Cl)cc4[nH]3)cc3c2[nH]c2ccccc23)cc(OC)c1OC	52.6% (inactive)
CCCCCCCCCCCCCCCCCCNC(=O)[C@H]1CSC(c2ccc(OC)cc2O)N1 (stereo not given in full)	60.1% (inactive)
Cc1ccc(S(=O)(=O)C2=C3C(=C(c4ccccc4)c4ccccc43)CN(S(=O)(=O)c3ccc(C)cc3)C2)cc1	54% (inactive)
O=c1ccn(C2CC(O)C(O)C(CO)O2)c(=O)[nH]1 (stereo not given)	118% (inactive)
COc1ccc(-c2[nH]nc(N)c2-c2cc(OC)c3c(c2)OCO3)cc1	73.9% (inactive)
O=C(NNC(=S)Nc1ccccc1)c1cc2ccc1CCc1ccc(cc1)CC2	64.1% (inactive)
CC(O)CN1CCCCC1 (stereo not given)	106% (inactive)

SMILES	growth
O=C(CSC1CCc2ccccc21)N/N=C/c1ccccc1O (stereo not given)	27.4% (inactive)
O=C(/C=C/c1cc(-c2ccc3c(c2)OCO3)n[nH]1)c1ccc2c(c1)OCO2	91.6% (inactive)
COc1cc(Cn2cc3c(c2)-c2oncc2CC3)cc(OC)c1OC	1.48% (active)
COc1ccc(CCNC2=CC(=O)CCC2)cc1OC	113% (inactive)
COc1ccc(S(=O)(=O)n2cc(C(=O)C(=O)Nc3ccncc3)c3ccccc32)cc1F	72% (inactive)
CCCCCCCCN(CCCCCCCC)CCCCCCNc1cc(OC)cc2cccnc12	78.7% (inactive)
CC1=C(C#N)C(=O)NC(C)C1 (stereo not given)	105% (inactive)
CCN1CCN(c2nc(NNC(=O)c3ccccc3)nc(N3CCN(C(c4ccccc4)c4ccccc4)CC3)n2)CC1	53.1% (inactive)
Cc1nc2ncccc2nc1Nc1ccc(S(=O)(=O)Nc2ccccn2)cc1	72.6% (inactive)
C=C1CCC2C(C)(CO)C(O)CCC2(C)C1CC(NCc1ccccc1)C1=CCOC1=O (stereo not given)	102% (inactive)
CCCC(=O)Oc1ccc(/C(=C(\C)c2ccccc2)c2ccc(OCCN(CC)CC)cc2)cc1	90.7% (inactive)
COc1ccc(N=Cc2c(O)ccc3c2oc2cc(Cl)c(O)c(Cl)c23)cc1	62.2% (inactive)
Cc1c(C(N)=O)sc2c1c(=O)n(Cc1ccccc1)c1nnc(Nc3ccccc3)n21	104% (inactive)
COc1cc(C2C3=C(COC3=O)Nc3cc4c(cc32)OCO4)cc2c1OCO2 (stereo not given)	23.6% (inactive)
CNC(=S)NNC(=O)C1CC1	118% (inactive)
c1ccc(-c2nc(N3CCNCC3)c3nc(-c4ccccc4)oc3n2)cc1	-83.6% (active)
COc1cc(C(=O)/C=C/c2c(C)n([O-])c3ccc(C(F)(F)F)cc3[n+]2=O)cc(OC)c1OC	111% (inactive)
O=C(Nc1ccc(NCCN2CCOCC2)nc1)c1ccc([N+](=O)[O-])cc1	121% (inactive)
COc1ccc(C(=O)n2nc(/C=C/c3ccc(O)c(OC)c3)cc2/C=C/c2ccc(O)c(OC)c2)cc1	12.8% (inactive)
C=C[C@@H]1C[C@H](O)Cc2cc(F)ccc2N1	131% (inactive)
